Data: PubChem BioAssay (EPA / NIEHS)
Records with an inconclusive call do not appear. Activity calls are given as the source filed them. The calls were made as follows: active = hit-call score of the fitted dose curve at least 0.9, where 1 is the maximum; inconclusive = response in the unintended direction; inactive = score below 0.9.

These molecules were tested against Peroxisome proliferator-activated receptor gamma (Homo sapiens) (UniProt P37231) (assay: ATG_PPARg_TRANS: Attagene TRANS-FACTORIAL HepG2 Assay for human Peroxisome Proliferator-activated Receptor-gamma (PPARg) (AID 2283007)).
Chain of Peroxisome proliferator-activated receptor gamma (Homo sapiens) (P37231 whole entry, looked up, the tested form may be a part): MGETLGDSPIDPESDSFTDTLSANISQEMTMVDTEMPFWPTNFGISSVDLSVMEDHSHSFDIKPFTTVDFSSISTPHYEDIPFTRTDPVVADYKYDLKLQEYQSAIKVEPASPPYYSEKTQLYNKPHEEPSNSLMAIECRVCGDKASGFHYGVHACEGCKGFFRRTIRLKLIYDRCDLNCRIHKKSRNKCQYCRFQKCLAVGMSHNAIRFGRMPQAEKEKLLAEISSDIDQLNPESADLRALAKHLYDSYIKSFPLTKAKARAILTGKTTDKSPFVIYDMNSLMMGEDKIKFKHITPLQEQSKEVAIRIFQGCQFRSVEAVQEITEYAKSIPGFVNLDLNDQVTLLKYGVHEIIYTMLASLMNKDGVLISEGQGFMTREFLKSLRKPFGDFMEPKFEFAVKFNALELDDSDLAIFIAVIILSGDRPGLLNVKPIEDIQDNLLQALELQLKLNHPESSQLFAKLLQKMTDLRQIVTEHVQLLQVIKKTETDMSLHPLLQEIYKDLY
Summary of the method: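 A TRANS-format multiplexed reporter assay measures activity of an exogenous chimeric NR-Gal4 protein in HepG2 cells. After 24 h of chemical exposure, reporter transcripts are amplified, fluorescently labelled and sized by capillary electrophoresis, with gain of signal scored against DMSO.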

SMILES	outcome	AC50
Nc1ccc(Cl)c(N)c1	inactive	
O=C(Nc1ccccc1)c1cc(Cl)ccc1O		13 µM (active)
CC1(C)CCC[C@]2(C)[C@H]3CC(=O)O[C@]3(C)CC[C@@H]12	inactive	
CC(C)COC(=O)CC(C(=O)OCC(C)C)S(=O)(=O)O (configuration not stated)		66.8 µM (active)
Nc1ccnc(=O)[nH]1	inactive	
CC(=O)CCC1=C(C)CCCC1(C)C	inactive	
CCc1cccc(C)c1N	inactive	
COc1ccc(-c2coc3cc(O)cc(O)c3c2=O)cc1		27.1 µM (active)
C=CCNCC=C	inactive	
CC(=O)c1ccc(S(=O)(=O)NC(=O)NC2CCCCC2)cc1	inactive	
CCCCCCCC(=O)OCC(COC(=O)CCCCCCC)OC(=O)CCCCCCC	inactive	
CC(=O)C(C)C	inactive	
CC=CC(=O)OCC(C)C	inactive	
CCCCCCCOC(=O)c1ccc(O)cc1	inactive	
CC1C(C)(C)C2=C(C(=O)CCC2)C1(C)C (configuration not stated)	inactive	
CC(=O)OC/C=C(/C)CCC=C(C)C	inactive	
CCCCCCCCCCCCCC(=O)OC(C)C	inactive	
CN(C)Cc1cc(CN(C)C)c(O)c(CN(C)C)c1	inactive	
CCOC(=O)[C@H](O)[C@@H](O)C(=O)OCC	inactive	
CC(C)=CCCC(C)=CC#N	inactive	
CC(=O)OCC=C(C)C	inactive	
O=S(=O)(O)c1ccc(N=Nc2c(O)ccc3ccccc23)cc1	inactive	
CCCCC(CC)COC(=O)/C=C/c1ccc(OC)cc1 (configuration not stated)	inactive	
CC1=CC(C)C(C=O)CC1 (configuration not stated)	inactive	
CN(C)c1ccc2nc3ccc(=[N+](C)C)cc-3sc2c1		12.1 µM (active)
O=C1CCCCC1C1CCCCC1 (configuration not stated)	inactive	

What follows are molecules tested against Nuclear receptor subfamily 1 group I member 2 (Homo sapiens) (UniProt O75469) (assay: ATG_PXR_TRANS: Attagene TRANS-FACTORIAL HepG2 Assay for human Pregnane X Receptor (PXR) (AID 2283008)).
Chain of Nuclear receptor subfamily 1 group I member 2 (Homo sapiens) (O75469 whole entry, looked up, the tested form may be a part): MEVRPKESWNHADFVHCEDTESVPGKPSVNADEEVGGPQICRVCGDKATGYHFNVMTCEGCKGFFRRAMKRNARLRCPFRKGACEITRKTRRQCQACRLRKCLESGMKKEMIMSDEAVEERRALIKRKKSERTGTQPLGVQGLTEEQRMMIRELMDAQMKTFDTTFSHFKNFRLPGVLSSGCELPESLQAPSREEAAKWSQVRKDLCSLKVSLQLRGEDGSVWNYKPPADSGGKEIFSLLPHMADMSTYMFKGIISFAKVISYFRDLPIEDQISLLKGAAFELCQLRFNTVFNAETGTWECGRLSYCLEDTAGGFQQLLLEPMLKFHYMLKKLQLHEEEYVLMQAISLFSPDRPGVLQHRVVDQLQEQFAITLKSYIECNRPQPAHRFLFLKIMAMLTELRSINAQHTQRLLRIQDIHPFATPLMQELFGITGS
Summary of the method: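 Multiplexed TRANS reporter panel in HepG2; this component tracks PXR-Gal4-driven reporter mRNA after 24 h dosing, measured by RT-PCR with capillary electrophoresis fluorescence, fitted against DMSO.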

SMILES	outcome	AC50
Nc1ccc(Cl)c(N)c1	inactive	
O=C(Nc1ccccc1)c1cc(Cl)ccc1O	inactive	
CC1=CCC2CC1C2(C)C (configuration not stated)	inactive	
Cc1c(C(=O)c2c[nH]n(C)c2=O)ccc(S(C)(=O)=O)c1C1=NOCC1	inactive	
CC1(C)CCC[C@]2(C)[C@H]3CC(=O)O[C@]3(C)CC[C@@H]12		6.22 µM (active)
CC(C)COC(=O)CC(C(=O)OCC(C)C)S(=O)(=O)O (configuration not stated)		36.2 µM (active)
CC(=O)CCC1=C(C)CCCC1(C)C		6.98 µM (active)
CCN(CC)c1cccc(C)c1	inactive	
CCc1cccc(C)c1N	inactive	
COc1ccc(-c2coc3cc(O)cc(O)c3c2=O)cc1		26.6 µM (active)
C=CCNCC=C	inactive	
CCOC(=O)OC(=O)OCC	inactive	
CC(=O)c1ccc(S(=O)(=O)NC(=O)NC2CCCCC2)cc1	inactive	
CC(=O)C(C)C	inactive	
CC1C(C)(C)C2=C(C(=O)CCC2)C1(C)C (configuration not stated)		7.68 µM (active)
CCOC(=O)c1ccccc1C	inactive	
CC1(C)C(=O)N(CO)C(=O)N1CO	inactive	
C=C[Si](OCCOC)(OCCOC)OCCOC	inactive	
CCOC(=O)[C@H](O)[C@@H](O)C(=O)OCC		68.2 µM (active)
CC(C)=CCCC(C)=CC#N	inactive	
CCCCC(CC)COC(=O)/C=C/c1ccc(OC)cc1 (configuration not stated)	inactive	
CC1=CC(C)C(C=O)CC1 (configuration not stated)		27.8 µM (active)
CN(C)c1ccc2nc3ccc(=[N+](C)C)cc-3sc2c1		10.3 µM (active)
CC(C)c1ccc2ncccc2c1		21.4 µM (active)

What follows are molecules tested against human Retinoic Acid Receptor gamma (RARg), RARG (gene 5916) (UniProt P13631) (assay: ATG_RARg_TRANS: Attagene TRANS-FACTORIAL HepG2 Assay for human Retinoic Acid Receptor gamma (RARg) (AID 2283009)).
Chain of human Retinoic Acid Receptor gamma (RARg), RARG (gene 5916) (P13631 whole entry, looked up, the tested form may be a part): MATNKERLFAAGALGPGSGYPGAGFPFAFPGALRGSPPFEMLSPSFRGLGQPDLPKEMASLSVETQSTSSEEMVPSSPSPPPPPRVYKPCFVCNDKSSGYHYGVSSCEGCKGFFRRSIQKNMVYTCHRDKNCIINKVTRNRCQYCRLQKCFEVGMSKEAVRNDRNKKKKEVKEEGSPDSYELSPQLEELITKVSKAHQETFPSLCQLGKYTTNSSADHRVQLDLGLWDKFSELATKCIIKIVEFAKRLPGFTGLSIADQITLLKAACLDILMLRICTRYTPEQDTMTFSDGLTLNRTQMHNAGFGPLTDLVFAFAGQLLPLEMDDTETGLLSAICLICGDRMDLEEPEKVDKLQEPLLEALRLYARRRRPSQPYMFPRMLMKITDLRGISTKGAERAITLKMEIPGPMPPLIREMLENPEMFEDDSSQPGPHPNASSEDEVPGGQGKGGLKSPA
Summary of the method: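 Gain-of-signal relative to DMSO is reported from fluorescent capillary electrophoresis of RT-PCR reporter products. These came from HepG2 cells expressing transfected RARg-GAL4 chimeras with UAS reporters, harvested 24 h after dosing.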

SMILES	outcome
Nc1ccc(Cl)c(N)c1	inactive
O=C(Nc1ccccc1)c1cc(Cl)ccc1O	inactive
CC1=CCC2CC1C2(C)C (configuration not stated)	inactive
CC1(C)CCC[C@]2(C)[C@H]3CC(=O)O[C@]3(C)CC[C@@H]12	inactive
CC(=O)CCC1=C(C)CCCC1(C)C	inactive
[Cl][Sc]([Cl])[Cl]	inactive
CCN(CC)c1cccc(C)c1	inactive
CCc1cccc(C)c1N	inactive
COc1ccc(-c2coc3cc(O)cc(O)c3c2=O)cc1	inactive
CCOC(=O)OC(=O)OCC	inactive
CC(=O)c1ccc(S(=O)(=O)NC(=O)NC2CCCCC2)cc1	inactive
CC(=O)C(C)C	inactive
CC=CC(=O)OCC(C)C	inactive
CCCCCCCOC(=O)c1ccc(O)cc1	inactive
CC1C(C)(C)C2=C(C(=O)CCC2)C1(C)C (configuration not stated)	inactive
CC1(C)C(=O)N(CO)C(=O)N1CO	inactive
CCCCCCCCCCCCCC(=O)OC(C)C	inactive
O=S(=O)(O)c1ccc(N=Nc2c(O)ccc3ccccc23)cc1	inactive
CC1=CC(C)C(C=O)CC1 (configuration not stated)	inactive
CN(C)c1ccc2nc3ccc(=[N+](C)C)cc-3sc2c1	inactive
CC(C)c1ccc2ncccc2c1	inactive
O=C1CCCCC1C1CCCCC1 (configuration not stated)	inactive
